Source: PubChem BioAssay AID1159580 (chemical genetic matrix, 2015)
Screen size: about 5,500 compounds; about 2,000 (36%) were called active. About 18% were inconclusive and are not listed. Cut-off read from the data, not from the text of the source: active = normalized growth mostly below about 0.91 (no sharp cut-off); inconclusive = no clear call, values can overlap the other calls; inactive = mostly above about 0.92. The list shows a part of the results.

Test: chemical genetic growth profiling, strain panel (AID 1159580);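 note: tested at 20 µM; growth read once vehicle control cultures reached saturation at 30 °C; 1 = growth at the plate median or of vehicle wells; lower values mean less growth of the strain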
Details: growth OD

Measured: normalized growth

COC1=CC(C)[C@@H]2C[C@H]3OC(=O)C[C@H]4C(C)=C(OC)C(=O)C([C@@]34C)[C@@]2(C)C1=O (some centres undefined)
inactive: S. cerevisiae deletion strains, locus YKL009W, strain mrt4, active compounds read low 1.01 | S. cerevisiae deletion strains, locus YKL068W, active compounds read low 1 | S. cerevisiae deletion strains, locus YKL085W, strain MDH1 (second series), active compounds read low 1 | S. cerevisiae deletion strains, locus YKL085W, strain MDH1, active compounds read low 1 | S. cerevisiae deletion strains, locus YKL160W, strain elf1, active compounds read low 1 | S. cerevisiae deletion strains, locus YKL190W, strain CNB1, active compounds read low 1.01 | S. cerevisiae deletion strains, locus YKR001C, strain vps1, active compounds read low 0.986 | S. cerevisiae deletion strains, locus YKR026C, strain gcn3, active compounds read low 0.96 | S. cerevisiae deletion strains, locus YKR091W, strain srl3, active compounds read low 0.967 | S. cerevisiae deletion strains, locus YLL001W, strain dnm1, active compounds read low 0.969 | S. cerevisiae deletion strains, locus YLL026W, active compounds read low 0.985 | S. cerevisiae deletion strains, locus YLL041C, strain sdh2, active compounds read low 0.983 | S. cerevisiae deletion strains, locus YLR027C, strain aat2, active compounds read low 0.992 | S. cerevisiae deletion strains, locus YLR039C, strain RIC1, active compounds read low 1.06 | S. cerevisiae deletion strains, locus YLR058C, strain SHM2, active compounds read low 1.02 | S. cerevisiae deletion strains, locus YLR102C, strain apc9, active compounds read low 1.02 | S. cerevisiae deletion strains, locus YLR113W, strain HOG1, active compounds read low 1.03 | S. cerevisiae deletion strains, locus YLR221C, strain rsa3, active compounds read low 1.01 | S. cerevisiae deletion strains, locus YLR258W, strain gsy2, active compounds read low 0.968 | S. cerevisiae deletion strains, locus YLR262C, strain YPT6 (second series), active compounds read low 0.991 | S. cerevisiae deletion strains, locus YLR262C, strain YPT6, active compounds read low 1.16 | S. cerevisiae deletion strains, locus YLR268W, strain sec22, active compounds read low 1.04 | S. cerevisiae deletion strains, locus YLR320W, strain mms22, active compounds read low 0.975 | S. cerevisiae deletion strains, locus YLR330W, strain CHS5, active compounds read low 1.01 | S. cerevisiae deletion strains, locus YLR342W, strain FKS1 (second series), active compounds read low 1.01 | S. cerevisiae deletion strains, locus YLR342W, strain FKS1, active compounds read low 0.976 | S. cerevisiae deletion strains, locus YLR357W, strain rsc2, active compounds read low 0.942 | S. cerevisiae deletion strains, locus YLR370C, strain arc18, active compounds read low 0.978 | S. cerevisiae deletion strains, locus YLR371W, strain rom2, active compounds read low 1.02 | S. cerevisiae deletion strains, locus YLR384C, strain iki3, active compounds read low 0.967 | S. cerevisiae deletion strains, locus YLR418C, strain cdc73, active compounds read low 1 | S. cerevisiae deletion strains, locus YML016C, strain PPZ1, active compounds read low 1.01 | S. cerevisiae deletion strains, locus YML032C, strain rad52, active compounds read low 1.01 | S. cerevisiae deletion strains, locus YML120C, strain ndi1, active compounds read low 0.99 | S. cerevisiae deletion strains, locus YML124C, strain tub3, active compounds read low 1.01 | S. cerevisiae deletion strains, locus YMR058W, strain fet3, active compounds read low 0.976 | S. cerevisiae deletion strains, locus YMR078C, strain ctf18, active compounds read low 1.03 | S. cerevisiae deletion strains, locus YMR125W, strain sto1, active compounds read low 0.975 | S. cerevisiae deletion strains, locus YMR129W, active compounds read low 0.987 | S. cerevisiae deletion strains, locus YMR205C, strain PFK2, active compounds read low 0.946 | S. cerevisiae deletion strains, locus YMR223W, strain ubp8, active compounds read low 1.01 | S. cerevisiae deletion strains, locus YMR231W, strain pep5, active compounds read low 0.973 | S. cerevisiae deletion strains, locus YMR263W, strain SAP30, active compounds read low 1.02 | S. cerevisiae deletion strains, locus YMR307W, strain GAS1, active compounds read low 1.17 | S. cerevisiae deletion strains, locus YNL067W, strain RPL9B, active compounds read low 1.03 | S. cerevisiae deletion strains, locus YNL071W, strain lat1, active compounds read low 0.987 | S. cerevisiae deletion strains, locus YNL153C, strain GIM3, active compounds read low 1.02 | S. cerevisiae deletion strains, locus YNL183C, strain NPR1, active compounds read low 0.988 | S. cerevisiae deletion strains, locus YNL209W, strain ssb2, active compounds read low 1 | S. cerevisiae deletion strains, locus YNL233W, strain BNI4, active compounds read low 1.03 | S. cerevisiae deletion strains, locus YNL248C, strain rpa49, active compounds read low 1.01 | S. cerevisiae deletion strains, locus YNL250W, strain rad50, active compounds read low 1.03 | S. cerevisiae deletion strains, locus YNL271C, strain bni1, active compounds read low 1.01 | S. cerevisiae deletion strains, locus YNL298W, strain CLA4, active compounds read low 1.02 | S. cerevisiae deletion strains, locus YNL307C, strain MCK1, active compounds read low 1.01 | S. cerevisiae deletion strains, locus YNL322C, strain KRE1 (second series), active compounds read low 0.988 | S. cerevisiae deletion strains, locus YNL322C, strain KRE1, active compounds read low 1 | S. cerevisiae deletion strains, locus YNR049C, strain mso1, active compounds read low 0.973 | S. cerevisiae deletion strains, locus YNR052C, strain pop2, active compounds read low 1.01 | S. cerevisiae deletion strains, locus YOL006C, strain TOP1, active compounds read low 1.08 | S. cerevisiae deletion strains, locus YOL012C, strain htz1 2.07 | S. cerevisiae deletion strains, locus YOL147C, strain pex11, active compounds read low 1 | S. cerevisiae deletion strains, locus YOR001W, strain rrp6, active compounds read low 0.993 | S. cerevisiae deletion strains, locus YOR061W, strain CKA2, active compounds read low 1.01 | S. cerevisiae deletion strains, locus YOR069W, strain VPS5, active compounds read low 1.01 | S. cerevisiae deletion strains, locus YOR070C, strain gyp1, active compounds read low 0.987 | S. cerevisiae deletion strains, locus YOR080W, strain dia2, active compounds read low 0.977 | S. cerevisiae deletion strains, locus YOR083W, strain WHI5, active compounds read low 1.01 | S. cerevisiae deletion strains, locus YOR106W, strain vam3, active compounds read low 0.992 | S. cerevisiae deletion strains, locus YOR136W, strain idh2, active compounds read low 1.01 | S. cerevisiae deletion strains, locus YOR144C, strain elg1, active compounds read low 1.01 | S. cerevisiae deletion strains, locus YOR184W, strain ser1, active compounds read low 1.02 | S. cerevisiae deletion strains, locus YOR231W, strain MKK1, active compounds read low 1.04 | S. cerevisiae deletion strains, locus YOR265W, strain rbl2, active compounds read low 0.982 | S. cerevisiae deletion strains, locus YOR270C, strain vph1, active compounds read low 0.975 | S. cerevisiae deletion strains, locus YOR290C, strain snf2, active compounds read low 0.903 | S. cerevisiae deletion strains, locus YOR316C, strain cot1, active compounds read low 1.01 | S. cerevisiae deletion strains, locus YPL051W, strain arl3, active compounds read low 1 | S. cerevisiae deletion strains, locus YPL078C, strain atp4, active compounds read low 0.996 | S. cerevisiae deletion strains, locus YPL106C, strain sse1, active compounds read low 0.978 | S. cerevisiae deletion strains, locus YPL240C, strain hsp82, active compounds read low 0.987 | S. cerevisiae deletion strains, locus YPL241C, strain CIN2, active compounds read low 1.01 | S. cerevisiae deletion strains, locus YPL256C, strain CLN2, active compounds read low 1.01 | S. cerevisiae deletion strains, locus YPR119W, strain clb2, active compounds read low 1.01 | S. cerevisiae deletion strains, locus YPR141C, strain kar3, active compounds read low 1.01 | S. cerevisiae deletion strains, locus YPR163C, strain tif3, active compounds read low 1.01 | S. cerevisiae deletion strains, locus YPR167C, strain met16, active compounds read low 1 | S. cerevisiae deletion strains, strain wtn01, active compounds read low 1.01 | S. cerevisiae strains, strain wild type, active compounds read low 1.01
